Unmarked numbers belong to inactive results. Activity calls are given as the source filed them. The call rests on the fitted dose curve; in most records, active means well fitted curve in the direction sought with a large enough effect; inconclusive means small, poorly fitted or top-dose-only effect, or another doubt; inactive means no such curve, though single readings can be large or run the other way.
These compounds were tested against Guanine nucleotide-binding protein G(i) subunit alpha-1 (Homo sapiens) (UniProt P63096) (assay: qHTS Assay for Inhibitors of RGS12 GoLoco Motif Activity (Green Fluorophore) (AID 879;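 on activity, negative = inhibition: 0% = labeled peptide with Gαi1 and full inhibition = labeled peptide alone without protein; negative values mean loss of peptide binding seen as reduced polarization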)). Details: Galphai1/FITC-RGS12 GoLoco peptide, fluorescence polarization; series mostly up to 57.1 µM; activity, negative = inhibition: at the top concentration.
Chain of Guanine nucleotide-binding protein G(i) subunit alpha-1 (Homo sapiens) (P63096 whole entry, looked up): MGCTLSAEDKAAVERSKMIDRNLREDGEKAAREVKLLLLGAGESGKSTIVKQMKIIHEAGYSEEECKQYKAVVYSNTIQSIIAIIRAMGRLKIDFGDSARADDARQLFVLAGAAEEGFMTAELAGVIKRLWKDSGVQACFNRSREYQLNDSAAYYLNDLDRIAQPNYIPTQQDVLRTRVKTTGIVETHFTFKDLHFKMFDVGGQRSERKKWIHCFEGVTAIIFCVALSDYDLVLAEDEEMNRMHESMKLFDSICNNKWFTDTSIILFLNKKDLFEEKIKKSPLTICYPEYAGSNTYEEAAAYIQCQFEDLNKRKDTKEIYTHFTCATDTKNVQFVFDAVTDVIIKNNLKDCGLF
Method in brief: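 A drop in FITC polarization marked displacement of the FITC-tagged RGS12 GoLoco peptide (10 nM) from Gαi1 (50 nM). Compounds were incubated 10 min at room temperature in Tris pH 7.5 buffer containing 150 mM NaCl, 0.1 mM GDP and 0.05% NP40; unlabeled peptide titration served as control.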
Potency means the concentration at half of the fitted maximal effect.

Row | SMILES | activity, negative = inhibition | Potency
1 | CCCCCCCCCCCCCCC[C@H](O)[C@H](N)CO | 4.54% | –
2 | COc1cc(CNC(=O)CCCCCCC(C)C)ccc1O | 4.6% | –
3 | CCCC(=O)NCCc1c2n(c3ccc(OC)cc13)CCCc1ccccc1-2 | -17.6% | –
4 | N#C/C(=C\c1ccc(O)c(O)c1)C(=O)NCCCNC(=O)/C(C#N)=C/c1ccc(O)c(O)c1 | 6.47% | –
5 | Cn1c(=O)c2[nH]c(-c3ccc(S(=O)(=O)O)cc3)nc2n(C)c1=O | -21.5% | –
6 | O=c1oc(Cl)c(Cl)c2ccccc12 | 2.73% | –
7 | O=c1[nH]c(=O)c2nc3ccccc3nc2[nH]1 | -9.5% | –
8 | Cn1ccnc1 | 6.17% | –
9 | Nc1ccc2c3c(cccc13)C(=O)NC2=O | – | 794 nM (active)
10 | CC(=O)NCCc1c[nH]c2ccc(O)cc12 | -16.7% | –
11 | Nc1nc2[nH]c(=O)cnc2c(=O)[nH]1 | 8.72% | –
12 | CCCOC(=O)c1c(-c2ccccc2)nc(CC)c(C(=O)SCC)c1CCC | -8.36% | –
13 | O=C1Nc2ccc(I)cc2/C1=C/c1cc(Br)c(O)c(Br)c1 | 140% | –
14 | O=C(O)Cc1c[nH]c2ccc(O)cc12 | -11.6% | –
15 | NC(N)=[N+]1CCc2ccccc2C1 | -24.2% | –
16 | Cc1ccc2c(c1)C(N1CCN(C)CC1)=Nc1cccnc1N2 | -25.4% | –
17 | C/C(=C\c1ccc(C(=O)O)cc1)c1ccc2c(c1)C(C)(C)CCC2(C)C | -19.7% | –
18 | Nc1nc2ccc(Cl)cc2c2nc(-c3ccco3)nn12 | -19.4% | –
19 | CCN(CC)CCCCCCCCOC(=O)c1cc(OC)c(OC)c(OC)c1 | 1.91% | –
20 | O=C(O)C1=CCCN(CCON=C(c2ccccc2)c2ccccc2)C1 | -7.3% | –
21 | Cc1cc2c(cc1Cl)N(C(=O)Nc1ccnc3ccccc13)CC2 | 2.28% | –
